Giardia kill – kills Giardia lamblia; Giardia lamblia trophozoite viability; activity change, % at 7.66 µM, hits read low; hit rate 0.15% among 340,000; AID 540267; in the data active means activity change below about -80%; inconclusive means between about -30% and that limit;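 further: parasites exposed to compound for two days anaerobically before the ATP read; on the % scale 0 is the no-effect control and ±100 the full control effect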
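Luminescent ATP signal served as the viability read-out, measured 15-30 min after adding ATP detection reagent to trophozoites that had been incubated with compounds for 48 hrs at 37 deg C anaerobically at 100 cells/well.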
p53 reactivator – restores transcriptional activity of mutant p53; H1299 p53-A138V BP100-luciferase reporter, luminescence, 24 h; Potency, µM (series often up to 92.2 µM), without a hit: at the top dose activity change, positive = activation, hits mostly activators; hit rate 0.063% among 320,000; AID 504706; further: potency means the concentration at half of the fitted maximal effect; % of control where 0% means no effect; nearly all actives have a fitted effect of over 45% in size
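p53-null H1299 cells stably carrying temperature-sensitive p53-A138V and a BP100-luciferase reporter were pinned with compounds (4-point, 1:5 series) and held 24 hrs at 37 deg C. Luminescence was read 10 min after detection reagent.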
ELG1 DNA repair – ELG1-dependent DNA repair inhibition. Potency, µM (top dose mostly 46.1 µM), inactives show top-dose activity change, negative = inhibition, actives largely listed as inhibitors. hit rate 2.3% among 330,000. AID 504467. HEK293T ELG1-luciferase reporter, luminescence, 16 h; DNA damage induced by 5-fluorouridine; further: potency means the concentration at half of the fitted maximal effect; on the % scale 0 is the no-effect control and ±100 the full control effect; nearly all actives have a fitted effect of over 55% in size
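5-Fluorouridine DNA damage + compound/DMSO, 2,000 cells/well, 16 h, 37 °C/5% CO2. ONE-Glo, 30 min RT, luminescence. Readout = decrease in reporter signal.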
Gal4-VP16 FLuc – inhibits Gal4-VP16 luciferase reporter, ROR gamma counter-screen. Drosophila S2 Gal4-VP16 UAS-luciferase, luminescence, 20 h. Potency, µM (highest dose often 53.6 µM), without a hit: at the highest dose activity, negative = inhibition, actives largely listed as inhibitors. hit rate 3.5% among 310,000;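 further: Gal4-VP16 expression switched on by copper sulfate through the metallothionein promoter; potency means the concentration at half of the fitted maximal effect; on the % scale 0 is the no-effect control and ±100 the full control effect; nearly all actives have a fitted effect of over 50% in size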
BRCA1 expr up – BRCA1 expression activation | hit rate 1.1% among 380,000 | MCF7-BRCA1-FFLuc reporter, luminescence, 48 h; response scale: scaled: vehicle 0%, 10 µM genistein 100% | Potency, µM (highest dose often 46.1 µM), for the others: at the top dose activation, most hits filed as activators; further: potency means the concentration at half of the fitted maximal effect; nearly all actives have a fitted effect of over 80% in size
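Quantitative HTS in MCF7 cells stably reporting BRCA1 expression via firefly luciferase. Compound treatment lasts 48 h at 37 °C in phenol-red free MEM. Activation is expressed relative to genistein at 10 microM and DMSO.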
RORg inh – inhibitors of mouse ROR gamma transcriptional activity; Drosophila S2 Gal4-RORgamma UAS-luciferase reporter, 20 h; Potency, µM (highest dose often 53.6 µM), for the others: top-dose activity change, negative = inhibition, most hits filed as inhibitors; hit rate 5.4% among 310,000; further: potency means the concentration at half of the fitted maximal effect; on the % scale 0 is the no-effect control and ±100 the full control effect; nearly all actives have a fitted effect of over 60% in size
Target sequence (P51450 whole entry, looked up, the tested form may be a part): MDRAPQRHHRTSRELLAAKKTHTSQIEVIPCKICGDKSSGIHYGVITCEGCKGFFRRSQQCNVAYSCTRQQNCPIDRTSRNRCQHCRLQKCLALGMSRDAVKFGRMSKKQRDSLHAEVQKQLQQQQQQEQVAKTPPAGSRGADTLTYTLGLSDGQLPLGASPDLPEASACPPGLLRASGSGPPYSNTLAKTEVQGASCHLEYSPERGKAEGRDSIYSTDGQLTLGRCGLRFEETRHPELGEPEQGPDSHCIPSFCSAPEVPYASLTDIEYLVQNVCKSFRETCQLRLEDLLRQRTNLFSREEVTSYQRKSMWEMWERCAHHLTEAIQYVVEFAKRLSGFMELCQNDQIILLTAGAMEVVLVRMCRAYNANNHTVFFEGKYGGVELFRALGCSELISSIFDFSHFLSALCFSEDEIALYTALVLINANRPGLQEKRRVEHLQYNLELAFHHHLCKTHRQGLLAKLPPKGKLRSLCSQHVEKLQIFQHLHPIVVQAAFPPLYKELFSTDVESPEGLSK
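Drosophila Schneider cells stably carrying a metallothionein-driven Gal4 DBD–ROR gamma fusion and a UAS-Photinus luciferase reporter were exposed to compound for 1 hr, then induced with copper sulfate (700 uM final) for 20 hr at ambient temperature before luminescence reading.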
Active calls of the source: *; ? = inconclusive; . = no result given; [ ] = dose if it differs, or a comment. The list is not random: actives were taken first. Their share in the collection is about 7.6%. Unless noted, the call rests on the fitted dose curve; in most records, active means well fitted curve in the direction sought with a large enough effect; inconclusive means small, poorly fitted or top-dose-only effect, or another doubt; inactive means no such curve, though single readings can be large; an effect the other way counts as inactive or inconclusive.

SMILES | Giardia kill | p53 reactivator | ELG1 DNA repair | Gal4-VP16 FLuc | BRCA1 expr up | RORg inh
CC(Sc1nnnn1-c1ccc(O)cc1)C(=O)NC1CCCCC1C (configuration not stated) | -8 | -8% | -14% | -9% | -26% | 14%
CC(=O)c1cccc(NC(=O)c2cc3ccccn3n2)c1 | -12 | ? | ? | ? | 2.5µM* | 8.9µM*
CCc1sc(C(=O)Nc2nc(C)cs2)cc1C | 3 | ? | ? | 11µM* | ? | 5µM*
CCOc1ccc(CCNC(=O)C2CC(=O)N(C3CCCC3)C2)cc1OCC (configuration not stated) | -22 | 1% | 1% | -1% | -4% | 4%
CCC(=O)N1CCn2c1nc1ccccc12 | -3 | 2% | -1% | -8% | 3% | 19%
Cc1ccc(O)c(NC(=O)CCCC(=O)O)c1 | 5 | 0% | 2% | 4% | 7% | 15%[10 µM]
CC(O)[C@H]1CNC(=S)N1CCc1cccc(F)c1 (some centres not stated) | 2 | -1% | -2% | -13% | 14% | 0%
CCC(=O)N(Cc1cc2cc(OC)ccc2[nH]c1=O)c1cccc(C)c1 | 6 | -25% | ? | 25% | -11% | 13%
COC(=O)CCN(C(=O)C12CC3CC(CC(C3)C1)C2)c1ccccn1 | 6 | -5% | 7% | 2% | -3% | -15%
CCC(CC)C(=O)Nc1nc(-c2ccc3c(c2)CCN3C(=O)C2CC2)c(C)s1 | -18 | 11% | 21µM* | -21% | -83% | -22%
CC1CCC(C(=O)O)NC1c1cccc(N2CCCC2=O)c1 (configuration not stated) | . | . | . | 2%[10 µM] | . | 6%[10 µM]
COc1ccccc1CN(C)C[C@H]1OCc2cnnn2CCCC(=O)N([C@@H](C)CO)C[C@@H]1C | . | . | . | . | 9% | .
Cc1nc(NC(=O)c2ccco2)sc1-c1csc(Nc2ccc(Cl)cc2)n1 | -13 | -2% | 18µM* | -7% | -82% | 24%
S=C(c1ccc(N2CCCC2)c(Br)c1)N1CCCCC1 | 11 | -3% | ? | -22% | -40% | 20µM*
Cc1cc(C(=O)Nc2cc(S(C)(=O)=O)ccc2Cl)c(C)o1 | -16 | 4% | 4% | . | -28% | .
CCn1c(SCC(=O)Nc2nc(C)cs2)nnc1-c1ccoc1C | 13 | 0% | ? | 16% | 1% | 15%
Cc1occc1C(=O)N/N=C/C=C/c1ccc(N(C)C)cc1 | 5 | 17% | ? | 3.2µM* | ? | 2.8µM*
O=C(CN1CCc2ccccc2C1)c1cccs1 | 17 | 8% | ? | -3% | -19% | 4%
Cc1c(CN2CCc3c([nH]c4ccccc34)C2C2CCCCC2)cnn1C (configuration not stated) | 36 | -2% | 11% | -9% | -26% | -11%
CCCCC(=O)Nc1ccc(C2C(=O)c3ccccc3C2=O)cc1 | ? | . | . | . | 4µM* | .
COc1ccc(/C=N/Nc2ccc(C(=O)O)cc2)c(OC)c1OC | -5 | 8% | ? | -14% | ? | -23%
Cc1ccc(COCCN2CCN(S(=O)(=O)c3ccccc3)CCC2=O)cc1 | -2 | 0% | 9% | -11% | -5% | 2%
C=CCSC1=C(C#N)C(c2cccc(OC)c2)CC(=O)N1 (configuration not stated) | 1 | 0% | 11% | 2% | 7% | -14%
ClCc1nnc(-c2cc3c(s2)CCCC3)o1 | -1 | -7% | ? | ? | 8% | 6.3µM*
CCc1ccc(C2C(=O)c3ccccc3C2=O)cc1 | -29 | . | . | . | 12% | .
SMILES | Giardia kill | p53 reactivator | ELG1 DNA repair | Gal4-VP16 FLuc | BRCA1 expr up | RORg inh
CCOC(=O)C1(CCCc2ccccc2)CCN(Cc2nccn2CC)CC1 | 6 | -3% | -8% | ? | -30% | 4µM*
N#Cc1ccc(NCCNCC(=O)N2N=CCC2C#N)nc1 (configuration not stated) | . | . | . | -5% | . | -20%
COc1cccc(CNC(=O)c2cc3c(C)nc4ccccc4c3o2)c1 | 7 | -3% | ? | ? | -38% | 32%
C=C1C(=O)O[C@@H]2[C@H]3O[C@]3(C)CCC=C(C)CC[C@@H]12 | . | . | . | ? | . | 7.1µM*
NS(=O)(=O)c1ccc(NC(=O)CSc2cn[nH]n2)cc1 | 13 | 2% | 7% | 1% | 23% | -6%
O=S(=O)(c1ccccc1F)N1CCN(c2nc(-c3cccnc3)nc3ccccc23)CC1 | -24 | -1% | 18µM* | . | -23% | .
C/C(=N\NC(=O)c1ccc(O)cc1)c1cc2ccccc2o1 | -2 | -1% | ? | 10µM* | 90% | 6.3µM*
COc1cc(C#Cc2c(-c3cncn3C)n(C)c3ccc(-c4ccc(CN5CCOCC5)cc4)cc23)cc(OC)c1 | 15 | -1% | ? | . | -44% | .
CCOCc1nnc(NC(=O)c2ccc(NC(C)=O)cc2)s1 | 14 | -4% | -7% | -12% | -2% | -5%
Cc1ccc(Cl)cc1Nc1nc(-c2sc(NC(=O)c3cccc(Cl)c3)nc2C)cs1 | . | 1% | 14% | -10% | . | ?
CCn1ncc(Cl)c1C(=O)NC(=S)Nc1ccccc1Br | 2 | ? | 17% | 8.9µM* | -34% | 8.9µM*
O=C(NC(=S)NNC(=O)c1ccco1)c1ccc(Br)cc1 | 9 | 26% | -1% | ? | -20% | 13µM*
CCOC(=O)NC(=O)c1cn(-c2ccc(OC)cc2)c(=O)[nH]c1=O | -8 | -2% | -7% | 1% | -4% | 0%
NC(=S)N/N=C\c1ccc(-c2cccc(Cl)c2Cl)o1 | 11 | ? | ? | 1.1µM* | -2% | 0.89µM*
Cc1ccc(NC(=O)COc2ccc(CCO)cc2-n2nc3ccccc3n2)cc1C | -18 | -4% | 18µM* | -27% | -83% | 0%
O=C(NNC(=O)c1ccccc1Br)c1ccccc1Cl | -11 | 19% | ? | 2% | 0% | 25%
Cc1sc2ncnc(N[C@@H](Cc3ccccc3)C(=O)O)c2c1C | -14 | 0% | -6% | -1% | -3% | 27%
O=C(/C=C/c1ccc(Cl)c(Cl)c1)N1CCc2ccccc21 | -2 | ? | ? | 6% | ? | 37%
S=C1NCN(C2CCCCC2)CN1CCc1ccccc1 | 15 | 2% | -14% | 4µM* | -9% | 2.8µM*
CCOC(=O)C1CCCN(C(=O)/C=C/c2cccc([N+](=O)[O-])c2)C1 (configuration not stated) | 0 | 11% | 1% | -1% | -2% | 22%
c1ccc(N(c2ccccc2)c2nc(-n3ccnc3)nc(-n3ccnc3)n2)cc1 | -6 | -14% | ? | -13% | -55% | -28%
CCCCn1c(=O)n(C)c(=O)c2c(C(F)(F)F)cc(-c3ccncc3)nc21 | 19 | 11% | 15µM* | 2% | -50% | -18%
CCn1c(SCc2cccc(F)c2)nnc1-c1ccncc1 | 7 | -4% | 2.6µM* | 0% | -8% | -12%

Screens: PubChem, National Center for Advancing Translational Sciences (NCATS)
